Hits are enriched below; roughly 4% of the tested compounds scored in any of these assays.
TRHR PAM: TRH receptor (human) allosteric enhancement; P34981; TRHR cells, fluo-8 calcium fluorescence, EC20 TRH enhancement; enhancement, % at 2 µM; actives 0.66% (n = 360,000); AID 493056; in the data active = enhancement above about 30%; also: 0% is about no effect
Target sequence (P34981 whole entry, looked up): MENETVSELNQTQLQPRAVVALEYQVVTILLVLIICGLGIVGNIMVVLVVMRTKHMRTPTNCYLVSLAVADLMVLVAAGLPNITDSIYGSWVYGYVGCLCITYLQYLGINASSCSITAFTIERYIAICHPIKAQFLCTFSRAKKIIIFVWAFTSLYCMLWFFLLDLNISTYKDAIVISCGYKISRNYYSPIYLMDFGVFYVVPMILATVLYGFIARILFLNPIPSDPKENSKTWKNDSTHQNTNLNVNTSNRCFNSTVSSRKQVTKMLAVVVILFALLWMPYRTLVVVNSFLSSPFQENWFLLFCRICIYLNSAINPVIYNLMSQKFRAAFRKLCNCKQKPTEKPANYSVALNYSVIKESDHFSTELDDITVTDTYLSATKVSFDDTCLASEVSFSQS
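Enhancer read-out: after compound pinning and an initial kinetic agonist-mode read, an EC20 of TRH (10 nM final) was injected and fluo-8 calcium signal (Ex 480/Em 530) followed at 1 s/cycle for 100 cycles in TRHR-expressing cells.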
TRHR agonist: agonists of human TRH receptor; TRHR cells, calcium flux fluo-8, FDSS agonist mode; P34981; AID 493084; activation, % at 2 µM; actives 0.18% (n = 360,000); also: 0% is about no effect
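Agonist-mode FDSS calcium read (Ex 480/Em 530, 1 s cycles) in 1536-well TRHR cells with fluo-8 dye, after 10-cycle baseline and 23 nL compound addition; TRH at EC20 (10 nM final) added afterwards for the enhancer phase.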
Glioma ERSR ind: induces the endoplasmic reticulum stress response in human glioma cells | Potency, µM, for inactives: at the top dose activation, most hits filed as activators | AID 602332 | actives 0.02% (n = 420,000) | U87-MG GRP78 promoter luciferase reporter, 16 h; active = well fitted activation curve with a large enough effect; also: potency is read from the fitted curve at half-maximal effect; series mostly up to about 76 µM; % of control where 0% means no effect; nearly all actives have a fitted effect of over 35% in size
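Stably transfected U87-MG human glioma cells carrying a GRP78-based luminescent sensor were seeded at 1000 cells/well, pin-dosed with compounds and incubated 16 h. Luciferase reagent was then added, and end-point luminescence was read after 10 min at room temperature.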
D1 ag: activates the human D1 dopamine receptor; HEK293 T-REx D1 cells, calcium flux, agonist mode; activation, % at 2 µM; actives 1% (n = 360,000); AID 504660; also: 0% is about no effect
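Agonism was scored from calcium flux recorded over 180 s (1 read/s) after pintool compound addition, following a 10-cycle baseline. Cells were inducible force-coupled HEK293 TREx D1, plated overnight at 30 C and loaded with no-wash calcium dye.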
D1 potentiator: human D1 dopamine receptor positive modulation | P21728 | potentiation, % at 10 µM | actives 0.036% (n = 360,000) | HEK293 TREx D1 cells, calcium flux, dopamine EC20 potentiation | AID 504651; in the data active = potentiation above about 30%; also: 0% is about no effect
D1 antagonist: blocks dopamine activation of the human D1 receptor; HEK293 TREx D1 cells, calcium flux, dopamine EC80; active compounds read low; actives 3.2% (n = 360,000); activity change, negative = inhibition, % at 10 µM; AID 504652; P21728; in the data active = activity change below about -30%; also: % is scaled to controls: 0 for no effect and ±100 for the full control effect
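Compound effects on dopamine-evoked calcium signalling were measured in tetracycline-induced HEK293 Trex D1 cells. Dopamine at EC80 followed a 180 s compound pre-read, and fluorescence was tracked kinetically for 180 s more.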
* hit, by the source's call; . = no result shown. Rule as the data show it, unless noted: active = activation above about 30%; inactive = the rest.

SMILES | TRHR PAM | TRHR agonist | Glioma ERSR ind | D1 ag | D1 potentiator | D1 antagonist
CCC(C)NCCCOc1c(C)cc(C)cc1Br (configuration not stated) | -2 | 1 | -5% | 32* | -7 | 11
CCCCC(CC)COC(=O)/C=C/c1ccc(OC)cc1 (configuration not stated) | . | . | -3% | . | . | .
CCOC(=O)Cn1c(=O)n(CC2CCCO2)c2nc(-c3ccc(C)cc3)nc(C(N)=O)c21 (configuration not stated) | 1 | -1 | -4% | 6 | 0 | 12
Cc1nnc(-c2cccc(C(F)(F)F)c2)nc1N1CCOCC1 | -2 | -1 | 1% | 3 | 5 | 0
O=C(CCC1CCCN(C(=O)c2cc(C3CC3)[nH]n2)C1)N1CCN(c2ccccn2)CC1 (configuration not stated) | -1 | -2 | -1% | 3 | 0 | -32*
O=C(NCc1cccnc1)c1ccc(CS(=O)(=O)Cc2ccc(Cl)cc2)o1 | 0 | 0 | -2% | 3 | 0 | -4
COC(=O)c1cccc(S(=O)(=O)N2CCC(NC(=O)Nc3cccc(F)c3)CC2)c1 | -3 | 0 | -3% | 3 | -3 | -23
COc1ccc2[nH]c3c(c2c1)CCN1C(=O)N([C@@H](C)C(=O)NCCc2ccc(F)cc2)C(=O)[C@]31C | 3 | -1 | 0% | 1 | -6 | -85*
Cc1n[nH]c(C)c1CCCCOc1ccccc1[N+](=O)[O-] | -2 | 0 | -2% | 19 | -5 | -33*
COc1cccc(CN(C)C(=O)c2ccc(C)c(S(=O)(=O)N3CCCCC3)c2)c1 | -1 | 0 | -7% | 2 | -9 | -36*
CC1SCC(NC(=O)c2ccccc2Cl)CS1 (configuration not stated) | 1 | 1 | -3% | 2 | 1 | -25
COc1cccc(C2CC(C(F)(F)F)n3ncc(C(=O)NC(C)(C)C)c3N2)c1 (configuration not stated) | -3 | 0 | -4% | 0 | 5 | 5
O=C(COC(=O)CSc1ccc(F)cc1)NC1CC1 | . | . | -1% | . | . | .
CCC(=O)N1CCC1(C)C(=O)Nc1cccc(Oc2ccccc2)c1 (configuration not stated) | . | . | 0% | . | . | .
COc1cccc(Cn2c(=O)c(-c3cccs3)nc3cnc(Nc4cccc(OC)c4)nc32)c1 | . | . | 0% | . | . | .
OCCN1CCN(CC/C=C2/c3ccccc3Sc3ccc(C(F)(F)F)cc32)CC1 | 2 | -1 | -12% | 23 | -3 | -88*
CC(C)n1c(O)c(N=Nc2ccc(Cl)nn2)c2ccccc21 | -10 | 1 | -2% | 1 | -1 | 3
Cc1ccc(-n2ncc3c(NCCc4ccccc4)ncnc32)cc1Cl | 7 | 0 | 4% | 7 | -3 | -36*
O=C(Nc1ccn(CCCN2CCN(Cc3cccc4ccccc34)CC2)c(=O)n1)OCc1ccccc1 | . | . | -5% | . | . | .
COc1ccc(-c2oc3ccccc3c2C#CC(C)(C)O)cc1 | 31* | 0 | 5% | 1 | -5 | .
C#CCOCCOCCOCCNc1nc(N2CCN(C(=O)CCCCCCCCCCNC(=O)[C@H](CCCCN)n3cc(CCCC(=O)O)nn3)CC2)nc(N2CCN(C(=O)CCCCCCCCCCNC(=O)[C@@H]([C@H](C)O)n3cc(C)nn3)CC2)n1 | -1 | 0 | 1% | 44* | 6 | 6
CN(C)c1ccc(CNCCC(Cc2ccccc2)c2ccco2)cc1 (configuration not stated) | 8 | 3 | -8% | 47* | -7 | 11
NC(=O)c1ccc(Oc2ccc(Cl)c3ccccc23)c([N+](=O)[O-])c1 | 31* | 0 | -6% | 2 | -5 | 2
COc1ccccc1Cc1c(-c2ccc(F)cc2)nc2c(C)cc(Br)cn12 | . | . | 35µM* | . | . | .
O=C(NCCN1CCOCC1)c1ccc(CSCc2cccc(Cl)c2)o1 | 2 | 0 | -3% | 3 | 0 | 1
SMILES | TRHR PAM | TRHR agonist | Glioma ERSR ind | D1 ag | D1 potentiator | D1 antagonist
CCOc1ccc(C(=O)NCC2CCCO2)cc1OCC (configuration not stated) | 1 | 2 | -2% | 2 | 4 | -10
CCOC(=O)C1CCCN(Cc2cc(=O)oc3cc(C)ccc23)C1 (configuration not stated) | -8 | -1 | -1% | 0 | -2 | -41*
COc1ccc(-c2cn(Cc3ccc4ccccc4c3)nn2)cc1 | -5 | 1 | -4% | 7 | -3 | -32*
CCOC(=O)CSc1nc2c(sc(=S)n2-c2ccccc2)c(=O)[nH]1 | -3 | -1 | -4% | 1 | -4 | -10
CC(C)C(=O)Nc1nnc(SCC(=O)Nc2ccc3c(c2)OCCO3)s1 | 7 | 0 | -6% | 4 | -4 | 16
C=C1c2c(Cl)ccc(O)c2C(O)=C2C(=O)[C@]3(O)C(O)=C(C(N)=O)C(=O)C(N(C)C)C3C(O)C12 (some centres not stated) | . | . | -7% | . | . | .

Assay outcomes as filed in PubChem.
